From PubChem BioAssay AID602314 (ICCB-Longwood Screening Facility, Harvard Medical School, 2012) come the findings set out here.

Among all 84,000 compounds or so, about 110 (0.13%) were called active. Shown is part of a subset that was picked to be rich in actives. A number with no mark means an inactive call. Rule as the data show it: active = inhibition above about 30% (passing the limit was not always enough); inactive = the rest.

For this assay, the system named is MgrA (MarR family transcriptional regulator), Staphylococcus aureus Newman. Put plainly: S. aureus MgrA activity modulators, primary screen, biochemical, S. aureus Newman, fluorescence polarization (AID 602314).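 Also: 0% = protein plus DNA without compound and 100% = DNA alone without protein; higher means less MgrA bound to DNA so lower polarization.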 Particulars: MgrA-DNA binding, active compounds read high, concentration not given here. (In fluorescence polarisation assays a small probe gives low polarisation when free and higher when bound to something large.)
`COC(=O)c1cccnc1NC(=S)NC(C)C`: the inhibition is 3.15%.

As for `CCOCCOC(=O)C1=C(C)NC2=C(C(=O)CC(c3ccccc3)C2)C1c1cc2c(cc1Br)OCO2` (stereo unspecified), the inhibition was -2.9%.

As for `NCC1(N2CCCCC2)CCCCC1`, the inhibition is -1.35%.

`Cc1ccc(-c2nn(CCC(=O)Nc3cccc(C(F)(F)F)c3)c(=O)c3ccccc23)cc1`: the inhibition is 0.65%.

Take `CCC(NC(=O)Nc1cc(C)cc(C)c1)c1c(-n2cccc2)sc2c1CCN(CC)C2` (stereo unspecified): the inhibition is 1%.

With `COc1ccccc1N1C(=O)C(=Cc2ccco2)C(=O)N(c2ccccc2OC)C1=O`, the inhibition was 2.2%.

Take `O=C(CCSc1ccc(Cl)cc1)Nc1ccc(F)c(F)c1F`: the inhibition is 0.15%.

`Cc1ccc(Nc2cc([Se]c3ccccc3)c(N)c3c2C(=O)c2ccccc2C3=O)cc1`: the inhibition was -3.2%.

Regarding `Cn1cnnc1SCc1ccc(Cl)cc1`, the inhibition was -1.45%.

For the compound `COc1ccc(Cl)c2c1NC(c1ccncc1)C1CC=CC21` (stereo unspecified), the inhibition was 0%.

For `CN(Cc1ccccc1)C(=O)c1cccc(-c2nnc(-c3ccccc3)o2)c1`, the inhibition was 1.3%.

For the compound `O=C1CCCN1c1ccc(OC(F)(F)F)cc1`, the inhibition is -1.5%.

As for `CC1CCCCN1C(=O)c1ccccc1F` (stereo unspecified), the inhibition is -1.4%.

In the case of `NC(=S)C1(c2ccc(Cl)cc2Cl)CC1`, the inhibition was -0.5%.

Regarding `COc1ccccc1N1C(=O)NC(=O)/C(=C/c2cn(C(C)=O)c3ccccc23)C1=O`, the inhibition was 10.3%.

For the compound `CC(C)=CC(=O)Nc1nc2ccc(C)cc2s1`, the inhibition is 5.35%.

Regarding `O=C(Nc1ccccc1C(=O)N1CCCC1)Oc1ccccc1`, the inhibition was -0.95%.

`O=S(=O)(c1ccc(Cl)cc1)N1CCCN(Cc2ccc(Cl)cc2Cl)CC1`: the inhibition was 1%.

Regarding `CSc1noc(-c2ccc(C(C)(C)C)cc2)c1C#N`, the inhibition was 4.25%.

For `CCc1cccc(CC)c1N1C(=O)CC(Sc2ccccc2N)C1=O` (stereo unspecified), the inhibition is 1.1%.

For the compound `COc1cc(C=Nc2ccc3[nH]c(=O)[nH]c3c2)ccc1OC(C)=O`, the inhibition was 0.05%.

Consider `N#CC(=C1C(=O)c2ccccc2C1=O)c1nc2ccccc2[nH]1`, for which the inhibition was 59.7% (active).

For `CC1(C)COC(c2cccc(C#N)c2)OC1`, the inhibition was -1.45%.

For `CC1CN(S(=O)(=O)c2ccc3c4c(cccc24)C(=O)N3)CC(C)O1` (stereo unspecified), the inhibition was 0.25%.

As for `CCn1c(=O)c2ccccc2n(CC(=O)c2ccc(C)cc2)c1=O`, the inhibition is -1.25%.

Regarding `CC(C)c1ccc(NC(=O)CN2N=C(c3ccc(Cl)cc3)CCC2=O)cc1`, the inhibition was 0.65%.

Regarding `Cc1nc(SCSc2nc3ccccc3s2)nc2c1CCCC2`, the inhibition was 0.6%.

In the case of `O=C(CN1CCN(c2cccc(Cl)c2)CC1)c1ccc(Cl)cc1`, the inhibition was 6.3%.

For `CCOC(=O)c1sc(SC)c2c1CC(c1ccc(C)cc1)CC2=O` (stereo unspecified), the inhibition was -0.2%.

Regarding `Cc1cccc(CN2C(=O)CSc3nc(C)cc(C)c32)c1`, the inhibition is -0.45%.

Take `COc1cccc(CNn2cn[nH]c2=S)c1OCc1ccccc1`: the inhibition is 0.8%.

For the compound `CSc1ncc(Br)c(C(=O)O)n1`, the inhibition was -4.9%.

`Oc1[nH]c2ccccc2c1C=NCCC1=CCCCC1`: the inhibition is 5.65%.

In the case of `NC(=O)c1sccc1NS(=O)(=O)c1ccc(Cl)c(Cl)c1`, the inhibition was 2.05%.

For `O=c1[nH]nc(-c2ccccc2)[nH]1`, the inhibition is -1.6%.

On to `Cc1ccccc1Cn1nnc(-c2ccncc2)n1`, for which the inhibition is -3.5%.

For `CC(=O)Oc1ccc(C2NC(C(=O)O)CS2)cc1` (stereo unspecified), the inhibition was -3.3%.

With `COc1cc(C)nc(NN)n1`, the inhibition was 2.8%.

For the compound `Cc1c(CN2CCCCC2)c(O)n(CCO)c(=O)c1C#N`, the inhibition is -3.25%.

On to `N#CCc1ccc(OCc2ccc(Cl)c(Cl)c2)cc1`, for which the inhibition is -1.9%.

On to `Cc1ccc2cc(C#N)c(SCC(=O)Nc3ccccc3)nc2c1`, for which the inhibition is -0.85%.

`CC(C)(C)c1ccc(NC(=O)COC(=O)c2ccc(F)cc2F)cc1`: the inhibition is 4.8%.

As to `COC(=O)COc1ccccc1C#N`, the inhibition is 0.4%.

On to `O=c1oc(Nc2ccc(C(F)(F)F)cc2)nc2ccccc12`, for which the inhibition was 0.2%.

In the case of `O=C(O)C1=Cc2sc3c(c2CS1)CCCC3`, the inhibition is 72.7% (active).

On to `COC(=O)C1=Cc2cc(Cl)ccc2OC1`, for which the inhibition is 0.15%.

`O=C1NC(=S)N(c2ccc(Br)cc2)C(=O)/C1=C/c1ccsc1`: the inhibition was 24.2%.

Take `c1ccc(NC2CCCCC2)cc1`: the inhibition is -1.2%.

On to `Cc1ccc(C(=O)[C@@H]2[C@@H](C(C)(C)C)C(C#N)(C#N)[C@@]3(C)C=Cc4ccccc4N23)cc1`, for which the inhibition is -0.85%.

With `Cc1ccc(C(=O)OCC2OC(C#N)CC2OC(=O)c2ccc(C)cc2)cc1` (stereo unspecified), the inhibition is -3.65%.

Regarding `O=C(Nc1ccccc1)OCC12COC(c3ccccc3)N1C(c1ccccc1)OC2` (stereo unspecified), the inhibition was -1.5%.

As to `COc1ccc2nc(SCC(=O)c3ccc(Cl)c(Cl)c3)[nH]c2c1`, the inhibition was -2.6%.

For `O=C(NC1CC1)C1C2C=CC3(O2)C1C(=O)N(C1CC1)C3C(=O)NC1CCCCC1` (stereo unspecified), the inhibition is 0.25%.

For `CSC(=Nc1ccccc1F)Nc1ccccc1F`, the inhibition was -2.5%.

For `CCOc1cc2c(cc1/C=C(\C#N)c1ccc(C(F)(F)F)cc1)OCO2`, the inhibition is 1.15%.

For the compound `CCCn1nnnc1NC(=S)NC(=O)c1cc2ccccc2o1`, the inhibition is 3.35%.

In the case of `O=C(c1cc(-c2ccccc2)c(C(F)(F)F)s1)N1CCCC1`, the inhibition is -2.9%.

As to `C=CCn1c(=O)c(C(=O)NCC2CCCN2CC)c(O)c2cc(OC)c(OC)cc21` (stereo unspecified), the inhibition was -0.05%.

Take `COc1cccc(C(=O)Nc2ccccc2Cl)c1`: the inhibition is -5.8%.

For the compound `Cn1nnc(NC(=O)COc2ccccc2)n1`, the inhibition was -1.4%.

On to `Cn1c(SCC(=O)Nc2ccc(C(F)(F)F)cc2)nnc1-c1ccc2nonc2c1`, for which the inhibition was -0.1%.

As to `Cc1ccc2sc(-c3ccc(NC(=O)C(C)C)cc3)nc2c1`, the inhibition was -2.5%.

For `FC(F)(F)c1cccc(CSc2ncn[nH]2)c1`, the inhibition is -0.7%.

Take `CCOC(=O)c1sc(NC(C)=O)c(C#N)c1C`: the inhibition was -2.1%.

Consider `CN(C)c1ncnc2nc[nH]c12`, for which the inhibition is 0.75%.

For the compound `COc1ccc(Nc2nc(Cl)nc(NCCN3CCOCC3)n2)c(OC)c1`, the inhibition is 0.3%.

With `CCOC(=O)c1cccn1-c1ncc(C(F)(F)F)cc1Cl`, the inhibition is -1.2%.

Consider `O=C1/C(=C\c2cccs2)SC(=S)N1CCCC(=O)N1CCCc2ccccc21`, for which the inhibition is 2.75%.

Take `CSc1nsc(SCC(=O)OC2CC(C)CCC2C(C)C)n1` (stereo unspecified): the inhibition is 0.7%.

As to `COc1ccc(CCN(Cc2cc3cc4c(cc3[nH]c2=O)OCO4)C(=O)c2ccncc2)cc1OC`, the inhibition is 2.6%.

Turning to `COC(=O)c1sc(-c2ccc(Cl)cc2)cc1NC(=O)c1ccc2nsnc2c1`, the inhibition was -0.8%.

As for `Cc1cc(C)cc(C(=O)OCC(=O)Nc2cccc(C(F)(F)F)c2)c1`, the inhibition was 3.35%.

On to `Cc1[nH]ncc1-c1ccccc1`, for which the inhibition was -1.4%.

`COc1cc(C2C3=C(CC(C)(C)CC3=O)OC3=C2C(=O)CC(C)(C)C3)c(Br)cc1OCC(=O)O`: the inhibition is 3.4%.

For the compound `Nc1cc(C(=O)OCC(=O)NC2CCCCCC2)ccc1Cl`, the inhibition is -0.65%.

For the compound `c1ccc(CNC2C3CC4CC(C3)CC2C4)nc1` (stereo unspecified), the inhibition was -6%.

With `NC(=O)c1c(NC(=O)c2ccccc2)sc2c1CCCC2`, the inhibition was 0.05%.

As for `N=Cc1c(O)n(-c2ccccc2)c2ccccc12`, the inhibition was 4.8%.

For the compound `O=C(Nc1cccc2ccccc12)NC1CC1`, the inhibition is 1.3%.

Take `Cn1c(-c2ccccc2)c[n+]2c1CCCCC2`: the inhibition is -2.6%.

Consider `CCNc1sc(C(=O)OC)c(N)c1C#N`, for which the inhibition was 0.25%.

Regarding `COc1ccc2[nH]c(=O)c(CN(Cc3ccc(C)cc3)C(C)=O)cc2c1`, the inhibition is 3.85%.

Regarding `O=S(=O)(c1ccc(Br)s1)N1CCCC1`, the inhibition was 2.65%.

`O=C1CSC(=S)N1c1ccc(Oc2ccc(Cl)cc2)cc1`: the inhibition is -2.4%.

As for `COc1ccccc1Nc1n[nH]c(=S)n1C(=O)c1cccs1`, the inhibition was 2.9%.

As for `O=c1[nH]c2ccccc2c(=O)n1NS(=O)(=O)c1ccc2ccccc2c1`, the inhibition is 1.35%.

On to `O=C(NN=c1c(=O)c2ccccc2c1=O)c1ccncc1`, for which the inhibition was 1.9%.

Regarding `COc1cccc(CC(=O)Nc2ccc(-c3csc(C)n3)cc2)c1`, the inhibition was -0.65%.

As for `CC12CC[C@H](CC1=O)C2(C)C`, the inhibition was 0.7%.

Turning to `COc1ccc(C)c2c1CCCC2=O`, the inhibition was -1.4%.

In the case of `COc1ccc(NC(=O)Nc2ccc(N3CCOCC3)cc2)cc1`, the inhibition is -0.2%.

On to `Cc1ccc(-c2noc(CN(C)C(=O)Nc3ccc(Cl)cc3)n2)cc1`, for which the inhibition is 0.05%.

Turning to `O=C(c1ccco1)N1CCN(c2cnn(-c3ccccc3)c(=O)c2Cl)CC1`, the inhibition is -0.95%.

For the compound `C=CCn1cnc2c(c1=O)c1nc3ccccc3nc1n2-c1cccc(Br)c1`, the inhibition is 2.4%.

For `CCSc1nnc2c(n1)OC(c1cccc(OC)c1)Nc1ccccc1-2` (stereo unspecified), the inhibition is -1.3%.

As for `COC(=O)C1=C(C)NC2=C(C(=O)CC(c3ccc(Cl)cc3)C2)C1c1ccc(OC(C)=O)c(OC)c1` (stereo unspecified), the inhibition was -2.1%.

`O=C(O)c1ccccc1Cc1cccs1`: the inhibition was -3.8%.

With `Cc1cccc(OCC(=O)N2CCc3ccccc32)c1`, the inhibition is 0.6%.

For the compound `CCCN(c1ccc(C)cc1)c1nc(=O)c2cccnc2s1`, the inhibition was 0.75%.

On to `O=C(O)C1CCCCC1C(=O)Nc1ccc2[nH]c(=S)sc2c1` (stereo unspecified), for which the inhibition is 6.3%.

Regarding `O=c1c2c3c(sc2ncn1Cc1nn[nH]n1)CCCC3`, the inhibition is -0.2%.

The term inhibition denotes the change of the read-out against control, counted positive when it falls.
